# Compound activity from PubChem.
# Most compounds without a hit are left out; they make up all but 1.8% or so of the library.
# CIT2-GFP yeast = alters CIT2-GFP fluorescence in TOR pathway yeast screen; S. cerevisiae CIT2-GFP strain, flow cytometry, 3 h; 100 means same as DMSO wells; GFP response vs DMSO, % at 10 µM; 320,000 tested, 0.065% active;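 active = GFP response relative to DMSO above a set limit, near the screen mean plus 3 SD, cut at about 150% in these data; inconclusive = Fewer than 70 cells measured for a yeast strain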;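 note: ratio of well median GFP fluorescence to mean of DMSO wells on the plate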
# Myeloid diff 2 = promotes myeloid progenitor differentiation | ER-HoxA9 myeloid progenitors, lysozyme-GFP differentiation, flow cytometry | calls only at 10 µM | 360,000 tested, 1% active;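 active = normalized GFP-positive differentiation at or above the plate's own cutoff, the solvent-only control mean plus 3 SD; inconclusive = no clear call, values can overlap the other calls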;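 note: cells exposed to compound for four days before flow analysis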
# MEP2-GFP yeast = yeast TOR pathway MEP2-GFP modulation; 330,000 tested, 0.51% active; GFP response vs DMSO, % at 10 µM; AID 2016; S. cerevisiae MEP2-GFP strain, flow cytometry GFP, 3 h; 100% = DMSO control level;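 active = GFP response versus DMSO above a set limit, roughly screen mean plus 3 SD, cut at about 180% in these data; inconclusive = fewer than 70 cells counted for a yeast strain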;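 note: median GFP fluorescence of the barcode-gated MEP2-GFP cells per well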
# RPL19A TOR yeast = alters RPL19A-GFP fluorescence in TOR pathway yeast screen; S. cerevisiae RPL19A-GFP strain, flow cytometry, 3 h; stronger effect = lower value; percent response vs DMSO, % at 10 µM; 330,000 tested, 0.3% active; AID 2025;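 active = percent response vs DMSO below 50%; inconclusive = fewer than 70 events counted for the yeast strain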;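 note: median channel GFP fluorescence of the barcoded RPL19A-GFP strain; ratio of sample median GFP to plate DMSO average so 100% = DMSO; lower means less RPL19A-GFP as with rapamycin TOR inhibition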
# AGP1-GFP MLPCN = alters AGP1-GFP fluorescence in TOR pathway yeast screen. GFP response vs DMSO, % at 10 µM. 320,000 tested, 0.02% active. AID 2066. S. cerevisiae AGP1-GFP multiplex flow cytometry, 3 h; GFP as percent of DMSO wells;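 active = GFP response relative to DMSO above a set limit, near screen average plus 3 SD, cut at about 150% in these data; inconclusive = fewer than 70 cells counted for the yeast strain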;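 note: median GFP channel fluorescence of the gated AGP1 strain per well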
# LAP4-GFP MLPCN = yeast TOR pathway LAP4-GFP modulation. GFP response vs DMSO, % at 10 µM. 320,000 tested, 0.34% active. S. cerevisiae LAP4-GFP multiplex, flow cytometry GFP, 3 h; median GFP as percent of DMSO wells;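 active = GFP response vs DMSO above a set limit, about the screen mean plus 3 SD, cut at about 150% in these data; inconclusive = under 70 cell events counted for the yeast strain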
# * marks the source's active call; other numbers are inactive results; i = inactive; ? = inconclusive; . = not tested or not shown; + = active, no number; [ ] = dose if it differs, or a comment.
SMILES,CIT2-GFP yeast,Myeloid diff 2,MEP2-GFP yeast,RPL19A TOR yeast,AGP1-GFP MLPCN,LAP4-GFP MLPCN
CCC(CC)c1nc(C(N)=O)c2[nH]c(=O)n(-c3ccc(OC)c(OC)c3)c2n1,?,i,601*[may fluoresce violet],47*[may fluoresce violet],?,126
Cc1ccc(NC(=O)C2CCN(S(=O)(=O)c3cccc4nonc34)CC2)cc1,?,i,297*[may fluoresce violet],53,16,71
CCOC(=O)c1c(NC(=O)CN2CCCc3ccccc32)sc(C(C)=O)c1C,?,i,213*[may fluoresce violet],54,?,88
Cc1cc(C)nc(NC(N)=NC2CCCCC2)n1,97,+,103,106,102,101
CC(C)CSCC1OC(n2cnc3c(N)nccc32)C(O)C1O (configuration not stated),.,i,.,.,.,.
Cc1cccc2nc(-c3cccnc3)c(Nc3ccccc3)n12,107,i,99,102,106,104
CCOc1ccc(-c2cc(C(=O)NC3CCCCC3)[nH]n2)c(C)c1,.,i,.,.,.,.
Cc1cc(/C=c2\sc3nc4ccccc4n3c2=O)c(C)n1-c1ccc(C(=O)O)cc1,.,i,.,.,.,.
CCN(CC(F)(F)C(F)F)S(=O)(=O)c1ccc(NC(=O)OC)cc1,?,i,?,14*[may fluoresce violet],?,?
CCOC(=O)c1ccc(S(=O)(=O)N2CCC(C(=O)O)CC2)cc1,91,+,92,93,92,93
CCN(CC)CCCN(C(=O)c1ccc(Br)cc1)c1nc(-c2ccc(OC)cc2)cs1,160*,i,+,80,161*,276*
COc1ccc(C2=Nn3c(nnc3C3CCCCC3)SC2)cc1OC,102,+,110,109,102,106
CCO[C@@H]1OC(C(=O)N2CCCCCCC2)=C[C@H](c2cn(C(C)=O)c3ccccc23)[C@H]1CCCO,101,i,89,102,93,103
COc1cccc(C2C(C(=O)c3ccc(C)o3)=C(O)C(=O)N2c2cc(C)on2)c1 (configuration not stated),90,i,96,99,98,106
COc1ccc(CC2(CO)CCN(Cc3cnn(C)c3C)CC2)cc1,?,i,87,14*[may fluoresce violet],?,167*[may fluoresce violet]
COc1ccccc1N1CCN(CC(O)c2ccccc2)CC1 (configuration not stated),?,i,290*[may fluoresce violet],46*[may fluoresce violet],?,79
CC(C)(C)OC(=O)N1CCN(Cc2ccc(F)c(B(O)O)c2)CC1,.,+,.,.,.,.
COc1ccc(C(=O)Nc2ccnn2C2CCN(CC3CC=CCC3)CC2)cc1 (configuration not stated),112,i,94,109,93,67
Cc1ccc(NC(=O)c2ccc(Cn3cc(Br)cn3)o2)cc1,?,i,206*[may fluoresce violet],44*[may fluoresce violet],74,95
O=C(CN1CCOCC1)NCC12CC3CC(CC(C3)C1)C2,83,+,98,89,78,90
CC(=O)N1CCc2cc(S(=O)(=O)CCC(=O)NCCc3ccccc3)ccc21,?,i,121,28*[may fluoresce violet],?,79
CCOC(=O)C1CCCN(C(=O)c2ccccc2)CC1 (configuration not stated),.,i,.,.,.,.
Cc1c(NS(=O)(=O)c2cccc(C(=O)NCc3ccccc3Cl)c2)c(=O)n(-c2ccccc2)n1C,.,i,.,.,.,.
COCCNC(=O)c1c(N)n(-c2ccccc2)c2nc3ccccc3nc12,92,i,104,101,96,107
COc1ccc2c(c1)c(=O)oc1c(C)c(OC(C)C(=O)NCC3CCC(C(=O)O)CC3)ccc12 (configuration not stated),91,i,102,94,99,98
SMILES,CIT2-GFP yeast,Myeloid diff 2,MEP2-GFP yeast,RPL19A TOR yeast,AGP1-GFP MLPCN,LAP4-GFP MLPCN
Cc1cc(C=C2C(=O)c3ccccc3C2=O)c(C)n1-c1ccccc1,101,i,103,104,103,110
CC1CN(c2nnnn2-c2ccccc2)CC(C)O1 (configuration not stated),112,i,188*,78,29,95
COCCCN1C(=O)C(CC(=O)NC2CCCCC2)CC(C(=O)N(C(C)C)C(C)C)=C1C (configuration not stated),.,i,.,.,.,.
Cc1ccc(P(=O)(CC(=O)O)c2ccc(C)cc2)cc1,?,i,355*[may fluoresce violet],15*[may fluoresce violet],?,104
FC(F)(F)c1cc(-c2cccs2)nc2cc(-c3cccs3)nn12,128,i,179*,99,113,143
O=C(NCc1ccccc1)c1ncn[nH]1,106,i,109,111,109,100
OC(CNCC1CCCCC1)COc1ccccc1 (configuration not stated),?,i,362*[may fluoresce violet],49*[may fluoresce violet],?,63
CCOC(=O)N1CCN(CC(=O)Nc2nc3ccc(OC)cc3s2)CC1,97,i,106,103,97,92
O=C(/C=C/c1ccccc1)NCCS(=O)(=O)N1CCN(c2ccc(F)cc2)CC1,97,i,100,98,105,92
Cc1onc(-c2ccccc2)c1CNC(=O)Nc1ccc(C(F)(F)F)cc1,106,i,101,102,101,97
Cc1cccn2c(=O)c3cc(C(=O)NCc4ccco4)c(=N)n(CCOCCO)c3nc12,?,i,239*[may fluoresce violet],35*[may fluoresce violet],?,102
CC1CCCCC1N1CN=C(Nc2nc3ccccc3s2)NC1 (configuration not stated),115,+,110,112,107,118
c1cncc(Nc2nc(-c3cccnc3)cs2)c1,107,i,97,94,101,94
c1ccc2c(c1)CC1(CCCCC1)n1nnnc1-2,101,+,103,95,103,103
COc1ccc(-n2nc(C(=O)N3CCC(N4CCCCC4)CC3)c3c4ccccc4n(C)c3c2=O)cc1,108,i,104,104,104,110
O=[N+]([O-])c1ccc(/C=C/C2=NN(c3ccccc3)C(c3ccco3)C2)cc1 (configuration not stated),?,+,159,89,20,115
CC(C)(C)OC(=O)N1CCC(NC(=O)c2ncn(Cc3ccccc3)c2C(=O)NC2CCN(C(=O)OC(C)(C)C)CC2)CC1,88,i,94,100,96,93
COc1cc(/C=C/C(=O)OCC(=O)Nc2ccccc2Sc2ccc(Cl)cc2)ccc1O,107,i,104,103,102,102
COc1ccc(/C=c2\sc3nc(-c4ccccc4OC)nn3c2=O)c(OC)c1,102,i,118,101,106,108
